Source: PubChem BioAssay (Tox21)
A number with no mark means an inactive call. A call without a number means that no potency is given here. Calls of active or inactive are those of the source. Calls come from the whole dose curve; as a rule, active = well fitted activation curve with a large enough effect in the repeat runs; inconclusive = weak or mixed curves; inactive = flat fitted curve, though single readings scatter.

assay: A CellTox Green Cytotoxicity Assay to monitor cytotoxicity in HEK293 cells - 0 hour (AID 1224869); conditions: CellTox Green fluorescence; series mostly up to 76.8 µM; note: nearly all actives have a fitted effect of over 50% in size
Source text: National Center for Advancing Translational Sciences [NCATS]
NIH Chemical Genomics Center [NCGC]
U.S. Environmental Protection Agency [EPA]
National Institutes of Environmental Health Sciences [NIEHS]
National Toxicology Program [NTP]
Cell-based models are critical for drug discovery. Determining the natural cytotoxic effects resulting from test compounds is an essential research activity. A CellTox Green Cytotoxicity Assay to monitor cytotoxicity in real time of continues cell culture during 40 hours of the compound treatment was used to screen Tox21 10K library compounds in Hek293 cells. CellTox Green Cytotoxicity Assay is a nonlytic, homogeneous, biofluorescent method to measure cytotoxicity in cell culture after experimental manipulation. The assay system uses a proprietary asymmetric cyanine dye that is excluded from viable cells but preferentially stains the dead cell's DNA. […] Viable cells produce no appreciable increases in fluorescence. Therefore, the fluorescence signal produced by the binding interaction with dead cell DNA is proportional to cytotoxicity.
The mixture of Hek293 cell suspension and reagents were dispensed at 600cells/6 ul/well in 1536-well tissue culture treated black solid bottom plates using a Multidrop dispenser. After the assay plates were incubated at a 37 C/5% CO2 incubator for 5 hours, 23 nL of compounds dissolved in DMSO, positive and negative controls was transferred to the assay plate by a pintool work station. The plates were incubated at 37 C for 40 hours. The fluorescence intensity were measured at 0h, 8h, 16h, 24h, 32h and 40h time points using ViewLux plate reader during compound treatment.
Potency is the fitted concentration of half-maximal effect.

| Structure (SMILES) | Potency | cytotoxicity |
| --- | --- | --- |
| O=C1C(I)=CC(=C(c2cc(I)c(O)c(I)c2)c2ccccc2C(=O)O)C=C1I | inactive | – |
| CN1CSC(=S)N(C)C1 | inactive | – |
| O=C(Nc1ccccc1-c1ccc(Cl)cc1)c1cccnc1Cl | 46.3 µM (active) | – |
| CCN(CC)C(=O)Cl | inactive | – |
| O=C(c1ccccc1)C(Cl)Cl | inactive | – |
| ClC1=C(Cl)[C@]2(Cl)[C@@H]3[C@@H](Cl)[C@H]4O[C@H]4[C@@H]3C1(Cl)C2(Cl)Cl | inactive | – |
| Clc1ccccc1-c1ccccc1Cl | inactive | – |
| Oc1c(I)cc(I)cc1I | inactive | – |
| CO/C=C(/C(=O)OC)c1ccccc1Oc1cc(Oc2ccccc2C#N)ncn1 | inactive | – |
| Cc1ccc2nc3sc(=O)sc3nc2c1 | – | -0.433% [at 15.8 µM] |
| N#Cc1cc([N+](=O)[O-])ccc1N | inactive | – |
| Cc1cc(C)c(C(=O)P(=O)(c2ccccc2)c2ccccc2)c(C)c1 | inactive | – |
| COc1ccc(C(c2ccc(OC)cc2)C(Cl)(Cl)Cl)cc1 | inactive | – |
| CCOC(=O)C(O)(c1ccc(Cl)cc1)c1ccc(Cl)cc1 | inactive | – |
| CC1COC(Cn2cncn2)(c2ccc(Oc3ccc(Cl)cc3)cc2Cl)O1 (configuration not stated) | inactive | – |
| Cc1ccc(N(SC(F)(Cl)Cl)S(=O)(=O)N(C)C)cc1 | inactive | – |
| Cc1cc(C(C)(C)c2ccc(O)c(C)c2)ccc1O | inactive | – |
| Cc1nnc2n1-c1sc(CCc3ccc(CC(C)C)cc3)cc1C(c1ccccc1Cl)=NC2C (configuration not stated) | inactive | – |
| CC(c1ccccc1)(c1ccc(O)cc1)c1ccc(O)cc1 | inactive | – |
| ClC(Cl)=C(c1ccc(Cl)cc1)c1ccccc1Cl | inactive | – |
| Nc1ccc([N+](=O)[O-])cc1 | inactive | – |
| O=S(=O)(C(Cl)(Cl)Cl)C(Cl)(Cl)Cl | inactive | – |
| c1ccc2c(c1)Sc1ccccc1N2CC1CN2CCC1CC2 (configuration not stated) | inactive | – |
| OCC(c1ccc(Cl)cc1)c1ccc(Cl)cc1 | inactive | – |
| COc1cc(OC)c(OC)cc1C=O | inactive | – |
| OC(Cc1ccccc1Cl)(Cn1[nH]cnc1=S)C1(Cl)CC1 (configuration not stated) | inactive | – |
| C[C@]12CC[C@@H](O)C[C@@H]1CC[C@@H]1[C@@H]2CC[C@]2(C)C(=O)CC[C@@H]12 | inactive | – |
